This passage reports composite z-score and z-score results from PubChem BioAssay.

Assay [1] concerns Human papillomavirus type 1a protein E7 (residues 44-93). Put plainly: HPV1a E7 fragment binders on microarrays, primary screen, biochemical, small-molecule microarray, residues 44-93, 635 nm fluorescence (AID 1108).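 Further: E7 fragment applied at 1 µg/mL in TBST for 1 h at 4 C; score combines spot fluorescence with its signal to noise ratio.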 Particulars: small-molecule microarray binding, fluorescence 635 nm; higher = more signal.
A short description of assay [2]: modulators of HCV replicon luciferase signal, primary screen, HCV replication inhibitor project, Huh7 cells, luciferase reporter (AID 1109).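 Further: huh7 hepatoma cells harbouring a luciferase neomycin HCV replicon reporter; luciferase luminescence as measure of HCV replicon replication; test concentration not given here.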 Particulars: 48 h, higher = more signal. In general terms: Replicon systems follow genome replication, usually without infectious particles.
Assay [3] addresses Left-right determination factor 2 (Homo sapiens) (UniProt O00292). Kind of assay: LEFTY2 binders on small-molecule microarrays, primary screen, biochemical, small-molecule microarray, 635 nm fluorescence scan (AID 1110). Particulars: LEFTY2 binding, higher = more signal.
Assay [4] addresses Calmodulin-1 (Homo sapiens) (UniProt P0DP23). Kind of assay: CALM1 binders on microarrays, EGTA buffer, profiling panel, biochemical, small-molecule microarray, Cy5-labelled CALM1 (AID 1111).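 Further: labelled calmodulin applied in Tris saline Tween buffer holding calcium plus EGTA and DTT.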 Particulars: Cy5-CALM1 binding fluorescence, higher = more signal.
The target is the same in assay [5]. Put plainly: calcium-bound CALM1 binders on microarrays, profiling panel, artefact control for SMM control-protein annotation, biochemical, small-molecule microarray, Cy5-labelled CALM1, plus calcium (AID 1112).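 Further: score merges spot fluorescence with signal to noise from triplicate slides.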 Particulars: Cy5-CALM1 binding fluorescence, higher = more signal.
Assay [6] can be described thus: small-molecule microarray binders of probe aWnt5a, primary screen, biochemical, biotinylated probe, 635/667 nm fluorescence (AID 1113).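 Further: score merges 667 nm fluorescence intensity with signal-to-noise per printed feature.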 Particulars: higher = more signal.
Assay [7] can be described thus: small-molecule microarray binders of probe aShh, primary screen, biochemical, biotinylated probe, 635/667 nm fluorescence (AID 1114).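 Further: probe is biotin-labelled aShh protein from a stem cell growth factor screen; measures binding of labelled protein to compounds printed on the slide; score merges feature fluorescence at 667 nm with signal-to-noise.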 Particulars: higher = more signal.
Assay [8] in a line: small-molecule microarray binders of probe aNog, primary screen, biochemical, biotinylated probe, 635/667 nm fluorescence (AID 1115).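 Further: probe is biotinylated aNog protein used at 0.15 µg/mL for 1 h at 4 C; z-score combines 667 nm fluorescence of each spot with its signal to noise.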 Particulars: higher = more signal.
Assay [9] concerns the target Torsin-1A-interacting protein 1 (Homo sapiens) (UniProt Q5JTV8). Put plainly: LAP1 binders from COS7 cell lysate, primary screen, small-molecule microarray, 635/667 nm fluorescence (AID 1116). Particulars: COS7-hLAP1 lysate binding, 635 nm fluorescence, higher = more signal.
The target in assay [10] is Alpha-bungarotoxin (Bungarus multicinctus) (UniProt P60615). Kind of assay: alpha-bungarotoxin binders on microarray, profiling panel, artefact control for SMM control protein annotation, biochemical, small-molecule microarray, Alexa647 label, 635/667 nm fluorescence (AID 1117). Particulars: alpha-BTX-A647 binding fluorescence, higher = more signal.
Sequence of Alpha-bungarotoxin (Bungarus multicinctus) (P60615 whole entry, looked up): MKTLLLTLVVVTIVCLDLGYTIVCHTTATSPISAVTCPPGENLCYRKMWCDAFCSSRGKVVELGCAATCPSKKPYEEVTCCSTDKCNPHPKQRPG

Sequence of Torsin-1A-interacting protein 1 (Homo sapiens) (Q5JTV8 whole entry, looked up): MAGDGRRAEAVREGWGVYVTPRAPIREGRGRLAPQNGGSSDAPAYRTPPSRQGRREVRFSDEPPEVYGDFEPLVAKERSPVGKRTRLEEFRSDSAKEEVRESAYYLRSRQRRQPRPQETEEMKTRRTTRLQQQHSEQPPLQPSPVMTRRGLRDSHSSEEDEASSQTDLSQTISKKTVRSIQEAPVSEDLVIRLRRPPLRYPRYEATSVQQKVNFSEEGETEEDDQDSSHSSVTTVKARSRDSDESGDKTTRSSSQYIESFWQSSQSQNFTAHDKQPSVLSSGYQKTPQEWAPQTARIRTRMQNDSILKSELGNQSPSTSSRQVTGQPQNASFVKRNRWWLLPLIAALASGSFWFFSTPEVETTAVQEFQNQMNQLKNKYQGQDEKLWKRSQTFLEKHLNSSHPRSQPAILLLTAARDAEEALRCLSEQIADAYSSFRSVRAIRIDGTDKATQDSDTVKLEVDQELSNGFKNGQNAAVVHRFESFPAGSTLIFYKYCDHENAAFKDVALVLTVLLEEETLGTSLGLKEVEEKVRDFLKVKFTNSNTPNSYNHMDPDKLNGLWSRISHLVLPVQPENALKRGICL
Sequence of Left-right determination factor 2 (Homo sapiens) (O00292 whole entry, looked up): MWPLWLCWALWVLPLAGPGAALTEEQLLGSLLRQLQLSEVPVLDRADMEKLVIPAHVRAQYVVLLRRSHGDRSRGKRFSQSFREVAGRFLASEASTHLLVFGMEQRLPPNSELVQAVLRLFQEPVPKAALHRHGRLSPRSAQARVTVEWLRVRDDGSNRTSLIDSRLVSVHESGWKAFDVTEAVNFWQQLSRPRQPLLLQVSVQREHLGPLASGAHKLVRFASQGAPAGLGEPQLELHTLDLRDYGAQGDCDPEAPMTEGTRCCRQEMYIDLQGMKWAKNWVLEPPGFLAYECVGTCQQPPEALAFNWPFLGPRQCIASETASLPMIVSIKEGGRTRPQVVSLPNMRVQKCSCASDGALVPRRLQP

As to `Cc1ccc(S[C@]2(C(=O)NCc3ccccc3)CC(=O)N(Cc3cc(C(F)(F)F)cc(C(F)(F)F)c3)[C@@H]2c2ccc(CO)cc2)cc1`, the composite z-score in [1] was -0.115; in assay [3], -0.637; in [4], -0.477; in assay [5], 0.187; in assay [6], -0.12; in assay [7] it was 0.516. Besides, the composite z-score in assay [8] is 0.0538; in [9], -0.712; in assay [10] it was -0.302. For the same compound, the z-score in [2] was -0.763.

As to `CCN(CC)c1ccc(N2CC=CC34O[C@@H]5C=CCCOC(=O)C5[C@H]3C(=O)N(CCCO)[C@@H]4C2=O)cc1` (stereo not given in full), the composite z-score in [1] was -0.591; in assay [3], 0.0606; in assay [4], -0.409; in assay [5], -0.977; in assay [6] it was -0.176; in [7] it was -0.294. For the same compound, the figures for the composite z-score in assay [8], in assay [9] and in assay [10] were -0.288, -0.273 and -1.17, respectively. The same compound returned a z-score in assay [2] of 0.0997.

For `O=C1OCC=C[C@H]2OC34C=CCN(CCN5CCOCC5)C(=O)[C@H]3N(CCCCCCO)C(=O)[C@@H]4[C@@H]12` (stereo not given in full), the composite z-score in [1] is -0.139; in assay [3], -0.207; in assay [4] it was -0.238; in assay [5], -0.695; in assay [6] it was -0.176; in [7] it was -0.0904. Further, the composite z-score in assay [8] was 0.0395; in assay [9], 1.37; in assay [10] it was 0.0977. In addition, the z-score in assay [2] is -0.413.

As for `CC(=O)n1cc(C(O)C2C=CC3C(=O)N(c4ccccc4)C(=O)C3N2Nc2ccc(C#N)cc2)c2ccccc21` (stereo not given), the composite z-score was 1.48 in [1]; -0.125 in assay [3]; 0.449 in [4]; -0.577 in assay [5]; 0.155 in assay [6]; 0.385 in assay [7]. For the same compound, the composite z-score in assay [8] was found to be 1.02; in [9], 0.557; in assay [10], 0.645. In addition, in assay [2], the z-score is -0.41.

On to `[N-]=[N+]=NCc1ccccc1[C@H]1OC(c2ccc(OCCCO)cc2)=N[C@@]1(Cc1ccccc1)C(=O)NCC(O)CO` (stereo not given in full), for which the composite z-score is 1.13 in assay [1]; -0.524 in assay [3]; 1.52 in [4]; 0.564 in assay [5]; 0.507 in [6]; 0.128 in assay [7]. Moreover, the composite z-score was 1.9 in [8], 1.51 in assay [9] and 0.131 in [10]. Besides, the z-score in assay [2] was -1.38.

`COC(=O)[C@@]1(Cc2ccc(F)cc2)[C@H]2c3cc(C(=O)N(C)C)n(CCCNc4ccc(C(F)(F)F)cc4Cl)c3C[C@H]2CN1C(=O)c1ccccc1`: the composite z-score in assay [1] is 1.4; in [3], -0.385; in [4], 2.36; in assay [5], 1.31; in assay [6], 0.284; in assay [7] it was 0.391. Moreover, the composite z-score in assay [8] is 1.53; in assay [9] it was 1.37; in assay [10], 1.85. Further, the z-score in assay [2] was -2.38.

As for `COCC1C2CC[C@H]3C(OCc4ccc(F)cc4C(F)(F)F)OC[C@]4(C)[C@H]3C2=C(CN4C(=O)OC(C)(C)C)[C@H](C)C1COC` (stereo not given in full), the composite z-score in assay [1] is 1.37; in [3] it was -0.13; in assay [4], 2.61; in [5] it was 1.37; in [6], 0.0017; in assay [7], 0.177. Moreover, the composite z-score in assay [8] came to 2.19; in assay [9], 1.56; in assay [10], 0.9. Besides, the z-score in assay [2] is -0.386.

On to `C=CC[C@@]1(C(N)=O)N=C(c2ccc(OCCCO)cc2)O[C@@H]1c1ccccc1N=[N+]=[N-]`, for which the composite z-score in assay [1] is -0.42; in [3], 0.362; in assay [4], -0.151; in [5] it was -0.471; in [6], 0.0825; in assay [7], -0.148. Further, the composite z-score in assay [8] was 1.1; in [9], 2.04; in [10] it was 0.673. The compound further had a z-score in [2] of 1.51.

For `CN1C(=O)C2C=CC(C(O)C(c3ccccc3)c3ccccc3)N(Nc3ccccc3)C2C1=O` (stereo not given), the composite z-score in assay [1] is 1.42; in assay [3], -0.0076; in assay [4] it was 1.29; in [5], 0.567; in assay [6] it was 0.137; in assay [7], 0.216. Moreover, the composite z-score in [8] was determined as 0.713; in [9] it was 0.597; in assay [10], 1.34. Further, the z-score in [2] was -1.13.

As for `CN(C)CCCCCCNC(=O)[C@@H]1C[C@@H]2C(=O)NCC(=O)N2[C@@H]1c1cccc(OCCO)c1`, the composite z-score is 1.12 in assay [1]; 1.36 in [3]; 0.138 in [4]; -0.708 in [5]; -0.0222 in assay [6]; 0.0948 in assay [7]. Besides, the composite z-score in assay [8] was 0.107; in assay [9], 1.88; in assay [10], -0.0783. For the same compound, in assay [2], the z-score is -0.358.

Consider `C=CCC(OC(C)=O)[C@@H]1[C@@H](N(Cc2cc3ccccc3o2)C(=O)c2ccc(C)cc2)c2cc(OCCCO)ccc2N1C(=O)c1ccc(-c2ccccc2)cc1` (stereo not given in full), for which the composite z-score in assay [1] was 0.182; in [3], 0.36; in assay [4], -0.259; in assay [5], 0.544; in [6], -0.0529; in assay [7], 0.0141. Further, the composite z-score is -0.374 in assay [8], 0.285 in [9] and 0.169 in assay [10]. In addition, the z-score in assay [2] was -1.67.

On to `COC(=O)c1c(CC[C@@H](CO)NC(=O)Nc2ncn[nH]2)oc(C(=O)Cc2ccccc2)c1C(=O)OC`, for which the composite z-score was 0.693 in assay [1]; 0.506 in assay [3]; 0.0262 in [4]; -0.828 in assay [5]; -0.243 in assay [6]; 0.158 in assay [7]. The composite z-score in assay [8] was -0.0144; in [9], -0.0045; in assay [10], 0.924. In assay [2], this compound had a z-score of 0.0922.

On to `O=C1OCC=C[C@H]2OC34C=CCN(c5ccc6ccccc6c5)C(=O)[C@H]3N(CCO)C(=O)[C@@H]4[C@@H]12` (stereo not given in full), for which the composite z-score in [1] is -0.589; in assay [3], -1.99; in assay [4], -0.245; in assay [5], 0.716; in [6], -0.152; in assay [7] it was 0.191. Further, the figures for the composite z-score in assay [8], in assay [9] and in assay [10] were 0.0721, -0.831 and -0.74, respectively. In addition, the z-score in assay [2] is -0.727.

As for `[N-]=[N+]=NCc1ccccc1C[C@]1(C(=O)NCc2ccccc2)COC(c2ccc(OCCCO)cc2)=N1`, the composite z-score is 0.953 in [1]; -0.0623 in [3]; 0.614 in [4]; 0.345 in assay [5]; 0.027 in assay [6]; 0.0483 in assay [7]. The values for the composite z-score in [8], in assay [9] and in assay [10] were -0.415, 1.04 and 0.188, respectively. The z-score in [2] is -3.59.

For `Cc1ccccc1/C=C/C=O`, the composite z-score in assay [1] was -1.54; in assay [3] it was -0.615; in assay [4], -0.559; in assay [5], -0.161; in assay [6], -0.172; in assay [7] it was -0.154. For the same compound, the results for the composite z-score in assay [8], in assay [9] and in [10] were -0.41, -0.23 and -0.465, respectively. Further, the z-score in [2] came to 0.19.

For `O=C(NCc1ccccc1)[C@@H]1c2ccccc2C(=O)N(C2CCCCC2)[C@H]1c1ccc(CO)cc1`, the composite z-score in assay [1] is 1.47; in assay [3], -0.379; in assay [4], -0.576; in [5], -0.545; in assay [6], -0.104; in assay [7], -0.247. Further, the composite z-score in [8] is -0.282; in assay [9] it was 0.089; in assay [10] it was -0.09. Further, the z-score in assay [2] is -0.166.

For `COC(=O)[C@@]1(Cc2ccc(OC)cc2)[C@H]2c3cc(C(=O)N4CCCC4)n(CCc4ccccn4)c3C[C@H]2CN1C(=O)c1ccccc1`, the composite z-score in assay [1] is -0.091; in assay [3], -0.694; in [4] it was 1.34; in assay [5] it was 0.61; in assay [6], 0.164; in assay [7], 1.23. In addition, the composite z-score was found to be 1.22 in [8], 0.432 in [9] and 0.329 in assay [10]. Further, in assay [2], the z-score is -0.216.

For the compound `Cc1ccc(S[C@]2(C(=O)NCCN3CCOCC3)CC(=O)N(C3CCCCC3)[C@@H]2c2ccc(CO)cc2)cc1`, the composite z-score was 1.29 in [1]; -0.55 in assay [3]; 1.06 in assay [4]; -0.39 in [5]; -0.0685 in [6]; -0.186 in assay [7]. The composite z-score in assay [8] is 0.0373; in assay [9], 0.347; in [10] it was 0.711. Besides, in assay [2], the z-score was -1.82.

For the compound `COC(=O)[C@@]1(Cc2ccc(F)cc2)[C@H]2c3cc(C(=O)N4CCCC4)n(CCc4ccc(OC)c(Br)c4)c3C[C@H]2CN1C(=O)c1ccccc1`, the composite z-score in [1] was 0.543; in [3], 0.179; in assay [4], 2.7; in assay [5], 1.29; in [6] it was 0.155; in [7], 0.627. The composite z-score in assay [8] was 1.11; in assay [9], 2.7; in assay [10] it was 2.38. The z-score in assay [2] was -2.69.

Turning to `O=C(NCC(O)CO)[C@]1(CCS(=O)(=O)c2ccccc2)N=C(c2ccc(OCCCO)cc2)O[C@@H]1c1ccccc1` (stereo not given in full), the composite z-score was 0.556 in assay [1]; -0.805 in assay [3]; 1.99 in assay [4]; 1.48 in [5]; -0.0846 in assay [6]; 0.0756 in assay [7]. Besides, the composite z-score in assay [8] was 1.12; in assay [9], 2.69; in assay [10] it was 2.41. In assay [2], the z-score was -0.326.

For the compound `C=C(C(=O)CC[C@@H](OC(C)=O)c1ccc(OCCO)cc1)C(C)C`, the composite z-score was 0.522 in assay [1]; -0.384 in assay [3]; -0.43 in assay [4]; -0.908 in assay [5]; 0.117 in assay [6]; -0.0866 in assay [7]. Further, the figures for the composite z-score in [8], in assay [9] and in [10] were 0.365, 0.159 and 0.227, respectively. For the same compound, the z-score in assay [2] was -1.88.
